Drawing on PubChem BioAssay (NCI), this text covers growth inhibition for 10 molecules.

SMILES strings stand for the structures. Compounds without any hit were thinned out: in the full panel of roughly 79,000, 15% have a hit. Unmarked numbers belong to inactive results. The source made the active and inactive calls. Rule as the data show it: active = growth inhibition above about 70%; inactive = the rest.

Test [1] is described as follows: NCI Yeast Anticancer Drug Screen. Data for the rad50 strain (AID 155).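 Also: 0% = growth of vehicle-only cultures of the same strain.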 The note with it: S. cerevisiae rad50 strain growth inhibition, stronger effect = higher value. Summed up:
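Inhibition values express reduced yeast growth in compound-treated cultures relative to vehicle-treated controls.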

Test [2] can be described thus: NCI Yeast Anticancer Drug Screen. Data for the mec2-1 strain (AID 157). The note with it: S. cerevisiae mec2-1 strain, stronger effect = higher value. Summed up:
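Each compound was tested on mec2-1 yeast, a strain altered in DNA damage repair or cell cycle control. Growth inhibition is reported relative to vehicle.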

Test [3] in a line: NCI Yeast Anticancer Drug Screen. Data for the sgs1 mgt1 strain (AID 161).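 Also: 0% = growth of cultures given vehicle only.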 The conditions noted are these: S. cerevisiae sgs1 mgt1 strain, stronger effect = higher value. The method, boiled down:
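Genetically altered yeast, compound exposure, growth inhibition relative to vehicle.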

Test [4] can be described thus: NCI Yeast Anticancer Drug Screen. Data for the cln2 rad14 strain (AID 165).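 Also: 0% = growth equal to vehicle treated cultures.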 The note with it: S. cerevisiae cln2 rad14 strain, stronger effect = higher value. Summed up:
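Test compounds were added to cln2 rad14 yeast cultures; inhibition of growth was then determined by comparison with vehicle treatment.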

Test [5] in a line: NCI Yeast Anticancer Drug Screen. Data for the bub3 strain (AID 167). The note with it: S. cerevisiae bub3 mutant strain, stronger effect = higher value. Summed up: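 Steps: expose the mutant yeast strain to compound; grow alongside vehicle-treated cultures; measure growth; express inhibition against the vehicle cultures.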
Test [6] is described as follows: NCI Yeast Anticancer Drug Screen. Data for the mlh1 rad18 strain (AID 175). The conditions noted are these: S. cerevisiae mlh1 rad18 strain growth inhibition, stronger effect = higher value. The method, boiled down:
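Inhibition values reflect reduced growth of mutant yeast versus vehicle-treated controls following compound exposure; the mutations affect DNA damage repair.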

Where [7] appears, read: at 5.0 µM (retest, dose inferred, filed as 0.5).
Where [8] appears, read: at 50.0 µM (retest, dose inferred, filed as 5.0).

Consider `CC(=O)[C@H]1CC[C@H]2[C@@H]3CC[C@H]4C[C@@H](N5CCOCC5)CC[C@]4(C)[C@H]3CC[C@]12C`, for which the growth inhibition was 54% in test [1] (setting [7]); 63% in test [1] (setting [8]); 73.3% (active) in test [1] (at 50.0 µM); 61% in test [2] (setting [7]); 76% (active) in test [2] (setting [8]); 36.5% in test [2] (at 50.0 µM). The growth inhibition in test [3] (setting [7]) is 70% (active); in test [3] (setting [8]), 87% (active); in test [3] (at 50.0 µM), 83.5% (active); in test [4] (setting [7]) it was 52%; in test [4] (setting [8]), 30%; in test [4] (at 50.0 µM) it was 87.5% (active). The growth inhibition is 49% in test [5] (setting [7]); 81% (active) in test [5] (setting [8]); 59.5% in test [5] (at 50.0 µM); 76% (active) in test [6] (setting [7]); 69% in test [6] (setting [8]); 74.8% (active) in test [6] (at 50.0 µM).
As to `CN(C)CCCCCNc1c2ccccc2nc2cccc([N+](=O)[O-])c12`, the growth inhibition in test [1] (setting [7]) is 73% (active); in test [1] (setting [8]), 95% (active); in test [1] (at 50.0 µM) it was 90% (active); in test [2] (setting [7]) it was 52%; in test [2] (setting [8]), 97% (active); in test [2] (at 50.0 µM) it was 91.2% (active). Besides, the growth inhibition in test [3] (setting [7]) is 29%; in test [3] (setting [8]) it was 33%; in test [3] (at 50.0 µM) it was 89.2% (active); in test [4] (setting [7]) it was 37%; in test [4] (setting [8]), 62%; in test [4] (at 50.0 µM), 92.3% (active). Further, the growth inhibition in test [5] (setting [7]) was 23%; in test [5] (setting [8]), 47%; in test [5] (at 50.0 µM) it was 89% (active); in test [6] (setting [7]), 78% (active); in test [6] (setting [8]), 96% (active); in test [6] (at 50.0 µM) it was 87.7% (active).
Take `COc1ccc2cc(Br)ccc2c1`: the growth inhibition in test [1] (setting [7]) was 4%; in test [1] (setting [8]) it was -25%; in test [1] (at 50.0 µM), 10.3%; in test [2] (setting [7]) it was 6%; in test [2] (setting [8]), -2%; in test [2] (at 50.0 µM), 5.1%. Also, the growth inhibition is 2% in test [3] (setting [7]); 1% in test [3] (setting [8]); 9.85% in test [3] (at 50.0 µM); 8% in test [4] (setting [7]); -2% in test [4] (setting [8]); -10.4% in test [4] (at 50.0 µM). Besides, the growth inhibition in test [5] (setting [7]) was 32%; in test [5] (setting [8]), 6%; in test [5] (at 50.0 µM) it was -0.55%; in test [6] (setting [7]), 4%; in test [6] (setting [8]), -2%; in test [6] (at 50.0 µM), 17.2%.
For the molecule `CSC(=S)N/N=C/c1cccc(C)n1`, the growth inhibition in test [1] (setting [7]) is 13%; in test [1] (setting [8]), 71% (active); in test [1] (at 50.0 µM), 95.1% (active); in test [2] (setting [7]) it was 5%; in test [2] (setting [8]) it was 60%; in test [2] (at 50.0 µM), 82.1% (active). Further, the growth inhibition in test [3] (setting [7]) is 3%; in test [3] (setting [8]), 69%; in test [3] (at 50.0 µM), 66.2%; in test [4] (setting [7]) it was -8%; in test [4] (setting [8]) it was 26%; in test [4] (at 50.0 µM), 67.7%. The growth inhibition in test [5] (setting [7]) is 1%; in test [5] (setting [8]), 72% (active); in test [5] (at 50.0 µM), 86.8% (active); in test [6] (setting [7]), 30%; in test [6] (setting [8]), 80% (active); in test [6] (at 50.0 µM), 82.6% (active).
Consider `COc1ccc2c(c1)n([O-])c1cc(C#N)ccc1[n+]2=O`, for which the growth inhibition in test [1] (setting [7]) is 94% (active); in test [1] (setting [8]), 97% (active); in test [1] (at 50.0 µM), 96.1% (active); in test [2] (setting [7]), 50%; in test [2] (setting [8]), 97% (active); in test [2] (at 50.0 µM) it was 45.6%. Moreover, the growth inhibition is 41% in test [3] (setting [7]); 80% (active) in test [3] (setting [8]); 35.9% in test [3] (at 50.0 µM); 17% in test [4] (setting [7]); 59% in test [4] (setting [8]); -11.7% in test [4] (at 50.0 µM). Also, the growth inhibition was 33% in test [5] (setting [7]); 87% (active) in test [5] (setting [8]); 44.9% in test [5] (at 50.0 µM); 73% (active) in test [6] (setting [7]); 96% (active) in test [6] (setting [8]); 28.6% in test [6] (at 50.0 µM).
Take `COc1ccc(-c2nnc(C)nc2-c2ccc(OC)cc2)cc1`: the growth inhibition is 3% in test [1] (setting [7]); -1% in test [1] (setting [8]); 22.1% in test [1] (at 50.0 µM); -1% in test [2] (setting [7]); 7% in test [2] (setting [8]); 1.2% in test [2] (at 50.0 µM). In addition, the growth inhibition in test [3] (setting [7]) is 3%; in test [3] (setting [8]) it was 19%; in test [3] (at 50.0 µM), 23.2%; in test [4] (setting [7]) it was -6%; in test [4] (setting [8]), -1%; in test [4] (at 50.0 µM) it was 17.6%. Besides, the growth inhibition in test [5] (setting [7]) is 14%; in test [5] (setting [8]), 41%; in test [5] (at 50.0 µM), 81.6% (active); in test [6] (setting [7]), 0%; in test [6] (setting [8]), 2%; in test [6] (at 50.0 µM), 13.2%.
For the molecule `O=C(O)CCn1c2ccccc2c2ccccc21`, the growth inhibition in test [1] (setting [7]) is 6%; in test [1] (setting [8]), 45%; in test [1] (at 50.0 µM), 24.6%; in test [2] (setting [7]), -13%; in test [2] (setting [8]) it was 52%; in test [2] (at 50.0 µM), 36.4%. For the same molecule, the growth inhibition in test [3] (setting [7]) is -1%; in test [3] (setting [8]), 68%; in test [3] (at 50.0 µM), 40.5%; in test [4] (setting [7]) it was -10%; in test [4] (setting [8]), 42%; in test [4] (at 50.0 µM) it was 15.1%. Also, the growth inhibition in test [5] (setting [7]) is -6%; in test [5] (setting [8]), 61%; in test [5] (at 50.0 µM), 55.5%; in test [6] (setting [7]) it was -4%; in test [6] (setting [8]), 49%; in test [6] (at 50.0 µM), 66%.
Turning to `COc1ccc(C2COc3c(ccc(O)c3O)C2)cc1` (stereo not given), the growth inhibition in test [1] (setting [7]) is 1%; in test [1] (setting [8]) it was 99% (active); in test [1] (at 50.0 µM), 93.3% (active); in test [2] (setting [7]), 9%; in test [2] (setting [8]), 99% (active); in test [2] (at 50.0 µM), 97.3% (active). For the same molecule, the growth inhibition in test [3] (setting [7]) is -2%; in test [3] (setting [8]), 97% (active); in test [3] (at 50.0 µM), 94.7% (active); in test [4] (setting [7]), 11%; in test [4] (setting [8]), 98% (active); in test [4] (at 50.0 µM), 89.2% (active). The growth inhibition in test [5] (setting [7]) is 11%; in test [5] (setting [8]), 98% (active); in test [5] (at 50.0 µM), 81.4% (active); in test [6] (setting [7]) it was 1%; in test [6] (setting [8]) it was 98% (active); in test [6] (at 50.0 µM) it was 96.8% (active).
As for `C/C=C(\C)C(=O)OC1C2C(C)=CC(=O)C(O)C2(C)C2C3(O)OCC24C1OC(=O)C(O)C4C(C)C3O` (stereo not given), the growth inhibition in test [1] (setting [7]) is -2%; in test [1] (setting [8]), 54%; in test [1] (at 50.0 µM) it was 84.2% (active); in test [2] (setting [7]), 15%; in test [2] (setting [8]), 30%; in test [2] (at 50.0 µM) it was 72.5% (active). Moreover, the growth inhibition in test [3] (setting [7]) is 9%; in test [3] (setting [8]) it was 42%; in test [3] (at 50.0 µM), 71.7% (active); in test [4] (setting [7]), 8%; in test [4] (setting [8]) it was 67%; in test [4] (at 50.0 µM), 78.5% (active). The growth inhibition in test [5] (setting [7]) was -13%; in test [5] (setting [8]), 51%; in test [5] (at 50.0 µM), 75.8% (active); in test [6] (setting [7]), -33%; in test [6] (setting [8]), 66%; in test [6] (at 50.0 µM), 34.5%.
As to `O=C(CCc1ccccc1)OCC1OC(OC(=O)CCc2ccccc2)C(OC(=O)CCc2ccccc2)C(OC(=O)CCc2ccccc2)C1OC(=O)CCc1ccccc1` (stereo not given), the growth inhibition in test [1] (setting [7]) was 1%; in test [1] (setting [8]), 4%; in test [1] (at 50.0 µM) it was 25.6%; in test [2] (setting [7]), 0%; in test [2] (setting [8]), -2%; in test [2] (at 50.0 µM) it was 21.4%. The growth inhibition was -3% in test [3] (setting [7]); -22% in test [3] (setting [8]); 19.7% in test [3] (at 50.0 µM); 0% in test [4] (setting [7]); -1% in test [4] (setting [8]); -0.4% in test [4] (at 50.0 µM). The growth inhibition in test [5] (setting [7]) was 2%; in test [5] (setting [8]), 1%; in test [5] (at 50.0 µM) it was -6.35%; in test [6] (setting [7]), -3%; in test [6] (setting [8]), 3%; in test [6] (at 50.0 µM), 45.4%.
